The results in this text go back to PubChem BioAssay.

Assay [1] has as its system Human papillomavirus type 1a protein E7 (residues 44-93). Description: HPV1a E7 fragment binders on microarrays, primary screen, biochemical, small-molecule microarray, residues 44-93, 635 nm fluorescence (AID 1108).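 Also: E7 fragment applied at 1 µg/mL in TBST for 1 h at 4 C; score combines spot fluorescence with its signal to noise ratio.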 As to conditions: small-molecule microarray binding, fluorescence 635 nm; higher = more signal.
A short description of assay [2]: modulators of HCV replicon luciferase signal, primary screen, HCV replication inhibitor project, Huh7 cells, luciferase reporter (AID 1109).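 Also: huh7 hepatoma cells harbouring a luciferase neomycin HCV replicon reporter; luciferase luminescence as measure of HCV replicon replication; test concentration not given here.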 As to conditions: 48 h, higher = more signal.
In assay [3] the target is Left-right determination factor 2 (Homo sapiens) (UniProt O00292). Nature of the assay: LEFTY2 binders on small-molecule microarrays, primary screen, biochemical, small-molecule microarray, 635 nm fluorescence scan (AID 1110). The settings on record: LEFTY2 binding, higher = more signal.
Sequence of Left-right determination factor 2 (Homo sapiens) (O00292 whole entry, looked up): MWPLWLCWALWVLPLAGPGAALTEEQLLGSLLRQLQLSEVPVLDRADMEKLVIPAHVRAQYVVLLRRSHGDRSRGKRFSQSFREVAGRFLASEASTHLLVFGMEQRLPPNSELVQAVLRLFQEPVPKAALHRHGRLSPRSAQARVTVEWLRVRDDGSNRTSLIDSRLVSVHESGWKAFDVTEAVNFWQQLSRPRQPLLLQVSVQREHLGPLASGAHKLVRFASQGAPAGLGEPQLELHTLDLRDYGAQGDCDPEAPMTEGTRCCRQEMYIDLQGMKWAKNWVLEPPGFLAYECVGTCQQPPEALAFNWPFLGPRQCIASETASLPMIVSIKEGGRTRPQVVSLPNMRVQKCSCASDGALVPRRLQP
The target in assay [4] is Calmodulin-1 (Homo sapiens) (UniProt P0DP23). Nature of the assay: CALM1 binders on microarrays, EGTA buffer, profiling panel, biochemical, small-molecule microarray, Cy5-labelled CALM1 (AID 1111).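 Also: labelled calmodulin applied in Tris saline Tween buffer holding calcium plus EGTA and DTT.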 As to conditions: Cy5-CALM1 binding fluorescence, higher = more signal.
The target is the same in assay [5]. Nature of the assay: calcium-bound CALM1 binders on microarrays, profiling panel, artefact control for SMM control-protein annotation, biochemical, small-molecule microarray, Cy5-labelled CALM1, plus calcium (AID 1112).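 Also: score merges spot fluorescence with signal to noise from triplicate slides.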 As to conditions: Cy5-CALM1 binding fluorescence, higher = more signal.
Assay [6] can be described thus: small-molecule microarray binders of probe aWnt5a, primary screen, biochemical, biotinylated probe, 635/667 nm fluorescence (AID 1113).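 Also: score merges 667 nm fluorescence intensity with signal-to-noise per printed feature.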 The settings on record: higher = more signal.
Assay [7] is described as follows: small-molecule microarray binders of probe aShh, primary screen, biochemical, biotinylated probe, 635/667 nm fluorescence (AID 1114).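 Also: probe is biotin-labelled aShh protein from a stem cell growth factor screen; measures binding of labelled protein to compounds printed on the slide; score merges feature fluorescence at 667 nm with signal-to-noise.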 As to conditions: higher = more signal.
A short description of assay [8]: small-molecule microarray binders of probe aNog, primary screen, biochemical, biotinylated probe, 635/667 nm fluorescence (AID 1115).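 Also: probe is biotinylated aNog protein used at 0.15 µg/mL for 1 h at 4 C; z-score combines 667 nm fluorescence of each spot with its signal to noise.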 As to conditions: higher = more signal.
Assay [9] concerns the target Torsin-1A-interacting protein 1 (Homo sapiens) (UniProt Q5JTV8). Description: LAP1 binders from COS7 cell lysate, primary screen, small-molecule microarray, 635/667 nm fluorescence (AID 1116). As to conditions: COS7-hLAP1 lysate binding, 635 nm fluorescence, higher = more signal.
Assay [10] concerns the target Alpha-bungarotoxin (Bungarus multicinctus) (UniProt P60615). Description: alpha-bungarotoxin binders on microarray, profiling panel, artefact control for SMM control protein annotation, biochemical, small-molecule microarray, Alexa647 label, 635/667 nm fluorescence (AID 1117). The settings on record: alpha-BTX-A647 binding fluorescence, higher = more signal.

Structures are written as SMILES.

Sequence of Alpha-bungarotoxin (Bungarus multicinctus) (P60615 whole entry, looked up): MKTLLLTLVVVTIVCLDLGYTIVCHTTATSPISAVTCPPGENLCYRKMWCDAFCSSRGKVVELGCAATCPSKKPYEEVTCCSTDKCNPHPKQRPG
Sequence of Torsin-1A-interacting protein 1 (Homo sapiens) (Q5JTV8 whole entry, looked up): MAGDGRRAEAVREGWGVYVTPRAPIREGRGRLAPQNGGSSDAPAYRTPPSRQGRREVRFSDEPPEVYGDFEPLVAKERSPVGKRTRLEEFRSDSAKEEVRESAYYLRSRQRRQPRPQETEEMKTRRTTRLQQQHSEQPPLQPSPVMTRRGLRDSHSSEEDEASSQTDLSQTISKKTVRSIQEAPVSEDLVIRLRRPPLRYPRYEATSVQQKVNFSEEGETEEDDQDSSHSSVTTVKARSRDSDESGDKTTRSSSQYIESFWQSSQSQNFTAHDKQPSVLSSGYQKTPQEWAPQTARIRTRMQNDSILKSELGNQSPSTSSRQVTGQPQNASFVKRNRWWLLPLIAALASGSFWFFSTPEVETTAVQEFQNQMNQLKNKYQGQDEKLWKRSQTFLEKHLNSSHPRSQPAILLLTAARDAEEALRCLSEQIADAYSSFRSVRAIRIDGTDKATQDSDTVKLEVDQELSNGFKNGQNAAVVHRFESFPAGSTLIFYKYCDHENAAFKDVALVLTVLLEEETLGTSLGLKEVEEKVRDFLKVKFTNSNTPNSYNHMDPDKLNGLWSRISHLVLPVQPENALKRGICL

`CCCNC(=O)[C@@]1(c2ccc([N+](=O)[O-])cc2)CC(=O)N(C2CCCCC2)[C@@H]1c1ccc(CO)cc1I`: the composite z-score in [1] was 0.198; in [3], -0.101; in assay [4], 0.647; in assay [5], 0.587; in assay [6] it was 0.108; in assay [7] it was 0.166. The composite z-score in [8] was 1.44; in assay [9] it was 1.33; in assay [10], 1.6. In assay [2], the z-score was -2.64.
Regarding `O=C1O[C@@H](c2ccccc2)[C@@H](c2ccccc2)N2[C@@H](c3ccc(O)cc3)[C@]3(C(=O)Nc4ccc(C#CC5=CCCCC5)cc43)[C@@H](C(=O)N3CCN(c4ncccn4)CC3)[C@H]12`, the composite z-score in [1] was 1.17; in [3], 0.333; in assay [4], 1.19; in assay [5], -0.581; in assay [6] it was -0.0459; in assay [7] it was 0.0756. Further, the figures for the composite z-score in assay [8], in assay [9] and in assay [10] were -0.14, 0.951 and 0.862, respectively. Also, in [2], the z-score was -1.9.
For the compound `C=C(/C(=C/C[C@@H](OC(=O)c1ccncc1)c1ccccc1OCCO)c1cc(C(=O)OC)ccc1OC)C(C)C`, the composite z-score in assay [1] was 1.36; in assay [3] it was 0.788; in [4], 0.455; in assay [5], -0.366; in assay [6] it was -0.012; in assay [7], 0.3. In addition, the composite z-score in assay [8] was -0.025; in assay [9] it was 0.568; in assay [10], 0.255. Also, in [2], the z-score is -2.
As for `CCCCN1CC=CC23O[C@@H]4C=CCOC(=O)[C@@H]4[C@H]2C(=O)N(CCCO)[C@@H]3C1=O` (stereo not given in full), the composite z-score in [1] is 0.409; in [3] it was -0.997; in assay [4], -0.125; in assay [5], 0.423; in assay [6] it was -0.202; in assay [7], -0.138. The values for the composite z-score in [8], in assay [9] and in [10] were -0.168, -0.363 and -1.34, respectively. Further, the z-score in assay [2] is -0.352.
With `COc1cc2c(cc1OC)CN(C(=O)[C@@H]1[C@H]3C(=O)O[C@H](c4ccccc4)[C@H](c4ccccc4)N3[C@H](c3ccccc3OCCO)[C@@]13C(=O)Nc1ccc(C#CC4(O)CCCCCC4)cc13)CC2`, the composite z-score in assay [1] was 1.35; in [3], 0.246; in assay [4] it was 0.545; in [5], 0.222; in assay [6], -0.0685; in [7], 0.0048. The composite z-score in assay [8] is 0.151; in assay [9], 1.34; in assay [10], 1.56. In addition, the z-score in assay [2] is -2.18.
As to `CC(C)c1ccc(NN2C(C(O)c3ccco3)C=CC3C(=O)N(c4ccccc4)C(=O)C32)cc1` (stereo not given), the composite z-score in assay [1] is 0.729; in assay [3], 0.183; in assay [4], 2.07; in assay [5], 0.941; in assay [6] it was 0.0629; in [7] it was 0.279. Further, the values for the composite z-score in assay [8], in assay [9] and in [10] were 1.47, 0.93 and 2.69, respectively. Besides, the z-score in [2] worked out at 3.21.
Take `[N-]=[N+]=NCc1ccccc1C[C@]1(C(=O)NCC(O)CO)N=C(c2ccc(OCCCO)cc2)O[C@H]1c1ccccc1CN=[N+]=[N-]` (stereo not given in full): the composite z-score is 1.47 in [1]; -0.353 in assay [3]; 1.42 in assay [4]; 0.786 in [5]; 0.115 in [6]; 0.541 in assay [7]. Also, the composite z-score was determined as 0.721 in [8], 2.41 in [9] and 1.21 in assay [10]. Also, in assay [2], the z-score was -2.88.
As to `COCCOC(=O)N1C(=O)[C@@]2(c3cc(C#CCNC(N)=O)ccc31)[C@H](C(=O)N1CCCCCCC1)[C@H]1C(=O)O[C@H](c3ccccc3)[C@H](c3ccccc3)N1[C@@H]2c1ccc(O)cc1`, the composite z-score in assay [1] was 0.964; in [3], 0.212; in assay [4] it was 0.356; in assay [5], -0.947; in [6], -0.164; in assay [7], -0.214. Also, the results for the composite z-score in assay [8], in [9] and in [10] were -0.456, 0.546 and 0.863, respectively. In addition, the z-score in [2] is -1.07.
On to `O=C1NC(=O)C2C1C=CC(C(O)c1cc(C(F)(F)F)cc(C(F)(F)F)c1)N2Nc1ccc(Cl)cc1Cl` (stereo not given), for which the composite z-score in assay [1] was -0.158; in assay [3], -0.256; in [4], 1.91; in assay [5], 1.29; in assay [6], -0.0405; in [7], 0.431. Further, the composite z-score in [8] was determined as 0.676; in assay [9] it was 1.86; in [10], 0.526. The z-score in [2] is -0.99.
Turning to `CC(C)C(=C=CC[C@H](O)c1ccc(OCCO)cc1)C[C@H](O)c1cc(Cl)cc(Cl)c1O`, the composite z-score in assay [1] is 0.927; in [3] it was 0.437; in assay [4] it was -0.0205; in [5], 0.134; in [6], -0.0125; in assay [7] it was 0.191. Moreover, the composite z-score in assay [8] was 0.205; in assay [9] it was 0.413; in [10] it was 1.44. Besides, the z-score in [2] was -1.57.
In the case of `C=C(CCCC)/C(=C/C[C@@H](OC(C)=O)c1ccc(CO)o1)c1cc(C(=O)OC)ccc1OC`, the composite z-score in assay [1] is 1.45; in assay [3], 0.26; in assay [4] it was 0.723; in assay [5], 0.0443; in assay [6], -0.0758; in assay [7], -0.232. Besides, the composite z-score in [8] was determined as 0.141; in [9] it was 0.886; in assay [10], 1.28. Moreover, the z-score in assay [2] is -1.79.
As to `C=C(CCCC)/C(=C/C[C@@H](OC(=O)c1ccncc1)c1cccc(OCCO)c1)c1cnc2ccccc2c1`, the composite z-score in [1] was 1.3; in assay [3], 0.742; in assay [4] it was 0.185; in [5], -0.472; in assay [6] it was 0.0037; in assay [7], -0.0035. The composite z-score in assay [8] was -0.103; in assay [9], 1.49; in assay [10], 2.58. Further, in assay [2], the z-score was -1.96.
For `C=CC[C@@]1(C(=O)N2CCCCC2)N=C(c2ccc(OCCCO)cc2)O[C@@H]1c1ccccc1`, the composite z-score is 0.305 in assay [1]; 0.106 in assay [3]; 0.506 in assay [4]; -0.185 in [5]; 0.141 in assay [6]; -0.0243 in [7]. The composite z-score turned out to be 2.01 in [8], 1.87 in assay [9] and 0.497 in [10]. Besides, in [2], the z-score was -1.91.
As to `O=C1c2ccccc2[C@@]2(Cc3ccccc3N(C3CC3)C2=O)[C@H](c2ccc(CO)cc2)N1C1CCCCC1`, the composite z-score in assay [1] is 0.0731; in assay [3], -0.825; in [4], 0.0762; in assay [5] it was 0.347; in assay [6] it was -0.096; in assay [7], 0.107. The composite z-score in assay [8] was -0.0165; in assay [9], -0.502; in assay [10], 0.233. Moreover, the z-score in assay [2] turned out to be 0.056.
Take `NC(=O)NCC#Cc1ccc2c(c1)[C@]1(C(=O)N2)[C@H](C(=O)O)[C@H]2C(=O)O[C@H](c3ccccc3)[C@H](c3ccccc3)N2[C@@H]1c1ccccc1OCCO`: the composite z-score in assay [1] is 0.497; in [3] it was 0.28; in [4] it was 2.05; in assay [5], 1.01; in assay [6] it was 0.0354; in assay [7], -0.412. For the same compound, the composite z-score in [8] was found to be 0.91; in [9], 1.45; in assay [10], 3.27. The same compound registered a z-score in assay [2] of 0.393.
With `O=C(NC1CC1)[C@@H]1c2ccccc2C(=O)N(Cc2ccccc2)[C@H]1c1ccc(CO)cc1`, the composite z-score in [1] is 0.511; in [3], -1.25; in [4], -0.564; in assay [5] it was -0.648; in [6] it was -0.148; in assay [7], 0.0099. Further, the composite z-score in assay [8] was determined as 0.368; in assay [9], 0.835; in assay [10], 0.406. Besides, the z-score in assay [2] was -0.89.
